# Source: PubChem (National Center for Advancing Translational Sciences (NCATS))
# Caspase-7 inhib = caspase-7 (human) inhibition, allosteric or competitive. AID 889. Potency, µM (series often up to 57.5 µM), usual class: inhibitors. 75,000 tested, 0.02% active. recombinant caspase-7, Ac-DEVD-AFC fluorescence rate; active = well fitted inhibition curve with a large enough effect in the main read-out, with a control signal flat, not every such curve was filed as active; inconclusive = small, poorly fitted or top-dose-only effect, or a change in a side signal
# Target sequence (P55210 24-198 limits assumed): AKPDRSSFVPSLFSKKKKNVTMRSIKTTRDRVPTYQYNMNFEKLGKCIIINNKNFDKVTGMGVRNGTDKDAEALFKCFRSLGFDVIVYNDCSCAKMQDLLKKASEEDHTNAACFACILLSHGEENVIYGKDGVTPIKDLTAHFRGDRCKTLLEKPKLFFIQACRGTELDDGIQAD
# Target sequence (P55210 207-303 limits assumed): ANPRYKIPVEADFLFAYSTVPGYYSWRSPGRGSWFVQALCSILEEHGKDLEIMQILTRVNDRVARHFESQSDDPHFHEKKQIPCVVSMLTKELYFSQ
# TSHR ag = TSH receptor (human) agonism; P16473; HEK293-CNG-TSHR cells (CNG channel as cAMP sensor), membrane potential dye, cAMP; Potency, µM (titrated, usually from 57.1 µM), hits mostly activators; 73,000 tested, 0.48% active; AID 926; active = well fitted activation curve with a large enough effect in the main read-out, with a control signal flat, not every such curve was filed as active; inconclusive = small, poorly fitted or top-dose-only effect, or a change in a side signal; inactive = no such curve, though single readings can be large or run the other way; reference of the percent scale not stated here;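 note: the control signal comes from parental cells without the receptor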
#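 cAMP rise detected as CNG-channel membrane depolarization by fluorescent dye (emission 590 nm), 30 min after compound, following 60 min dye loading containing 100 uM RO 20-1724 at room temperature. Cells: TSHR/CNG HEK 293, with parental CNG HEK 293 as control.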
# Casp1 inh = blocks human caspase-1 allosterically or competitively; Caspase-1 enzyme, Ac-WEHD-AFC fluorogenic rate; Potency, µM (series often up to 57.5 µM), actives largely listed as inhibitors; AID 900; 75,000 tested, 0.03% active
# Target sequence (P29466 120-297 limits assumed): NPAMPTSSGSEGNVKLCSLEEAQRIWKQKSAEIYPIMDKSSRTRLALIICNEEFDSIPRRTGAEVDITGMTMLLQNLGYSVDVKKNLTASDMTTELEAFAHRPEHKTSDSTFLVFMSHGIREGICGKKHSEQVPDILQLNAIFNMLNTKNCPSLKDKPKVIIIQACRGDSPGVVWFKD
# Target sequence (P29466 317-404 limits assumed): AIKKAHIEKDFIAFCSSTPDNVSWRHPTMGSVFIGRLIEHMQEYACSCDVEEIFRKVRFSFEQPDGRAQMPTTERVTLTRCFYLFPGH
# GBA activity = alters purified human glucocerebrosidase activity. purified enzyme, resorufin glucoside fluorescence (screen aimed at inhibitors), 20 min. 48,000 tested, 1.1% active. Potency, µM. AID 360. P04062; in the data active = potency below about 15 µM; inconclusive = mostly about 16 µM to 33 µM;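 note: the screen sought inhibitors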
#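 Normal human glucocerebrosidase (0.2 nM final) was assayed with resorufin β-D-glucopyranoside (30 uM final) in 50mM citric acid/KH2PO4, 10mM sodium taurocholate, 0.01% tween-20, pH 5.9. Compounds were titrated; fluorescence (Ex 548, Em 600) read after 20 min at RT.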
# HEK293 cAMP cs = counter-screen for TSHR agonists: cAMP increase in parental HEK293; parental HEK293 CNG cAMP sensor, membrane potential fluorescence; Potency, µM (highest dose often 57.1 µM), actives largely listed as activators; 73,000 tested, 2.5% active; note: nearly all actives have a fitted effect of over 55% in size
#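 Counterscreen for endogenous-receptor signalling: CNG-channel HEK 293 cells report cAMP rise by membrane depolarization. After 60 min dye equilibration with 100 uM RO 20-1724, compounds incubated 30 min before bottom-read fluorescence at 590 nm.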
# PK Bst = modulators of Bacillus stearothermophilus pyruvate kinase; Potency, µM; purified pyruvate kinase, luminescence ATP production; ribose 5-phosphate activator present at AC10; 51,000 tested, 1.2% active; in the data active = potency below about 11 µM; inconclusive = mostly about 12 µM to 25 µM;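 the screen sought inhibitors and activators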
# Hits are given with their value; 0 = inactive; ? = inconclusive; - = not tested or not shown; [ ] = another dose, or the depositor's remark. A selection: hits, their analogues and other compounds. The true share with any hit is near 4%. Unless noted, calls come from the whole dose curve; as a rule, active = well fitted curve in the direction sought with a large enough effect; inconclusive = small, poorly fitted or top-dose-only effect, or another doubt; inactive = no such curve, though single readings can be large; an effect the other way counts as inactive or inconclusive.
SMILES,Caspase-7 inhib,TSHR ag,Casp1 inh,GBA activity,HEK293 cAMP cs,PK Bst
CCOC(=O)c1ccc(-n2c(=S)sc3c(=O)[nH]c(C)nc32)cc1,0,0,0,6.8,0,0
CCN(C(=O)N(CC)c1ccccc1)c1ccccc1,0,?,0,-,15.8µM,-
NC(=O)c1nsc(C(=O)N(CCc2ccccc2)C(C(=O)NC2CCCC2)c2ccco2)c1N (stereo unspecified),0,?,0,-,6.31µM,0
CCCCCCN1CC(O)=C(c2nc3ccccc3[nH]2)C1=N,0,0,0,11,0,0
O=C(CSc1nc2ccccc2s1)c1sc2sc3ccccc3[n+]2c1O,0[11.5 µM],0[11.4 µM],0[11.5 µM],-,0[11.4 µM],-
CN(C)Cc1ccccc1-c1ccc2ncnc(N(C)Cc3ccco3)c2c1,0,?,0,-,?,-
Cc1ccc(-c2nnc(N3CCN(c4ccccn4)CC3)c3ccccc23)cc1,0,0,0,0,0,0
O=C(O)CCCC(=O)OCCCCc1cccs1,0,0,0,-,0,-
O=C(Nc1ccccc1)N1CCCC2(CCN(C(=O)c3cc(C(F)(F)F)cc(C(F)(F)F)c3)CC2)C1,0,25.1µM,0,-,0,-
CCCC(c1nnnn1Cc1ccccc1)N1CCN(c2ccccc2OC)CC1 (stereo unspecified),0,?,0,0,10µM,0
Cc1cccc2cc(CN(Cc3ccco3)C(=O)NC3CCCCC3)c(=O)[nH]c12,0,?,0,0,?,-
COC(=O)[C@@]1(Cc2ccccc2)[C@H]2c3cc(C(=O)N(C)C)n(Cc4ccc(S(C)(=O)=O)cc4)c3C[C@H]2CN1C(=O)c1ccccc1,0,?,0,-,16µM,-
O=C(NCC12CC3CC(CC(C3)C1)C2)c1cc2n(n1)C(C(F)(F)F)CC(c1ccco1)N2 (stereo unspecified),0,0[11.4 µM],0,13,0,0
CN(C)Cc1ccccc1-c1nc(N2CCOCC2)c2ccccc2n1,0,?,0,-,7.9µM,-
COc1ccc(-c2nc3cnc(N4CCN(C)CC4)nc3n(Cc3cccc(OC)c3)c2=O)cc1,?,0,-,-,0,-
COc1ccccc1NC(=O)c1ccc(-c2ccccc2F)o1,0,?,0,?,25.1µM,0
COC(=O)C1=C(C)NC(C)=C(C(=O)OCCN(C)Cc2ccccc2)[C@@H]1c1cccc([N+](=O)[O-])c1,0,0,0,-,0,-
COc1cccc(-c2nn(C)c3sc(C(=O)N4CCN(c5ccccn5)CC4)cc23)c1,0,?,0,0,?,7.3
O=C(CSc1nnc(-c2ccco2)n1Cc1ccccc1)c1ccccc1,0,0[11.4 µM],0,0,0,0
Clc1ccc(OCc2nn3c(-c4ccco4)nnc3s2)c(Cl)c1,0,?,0,0,32µM,0
CCCCn1c2nc3ccccc3nc2c2c(=O)n(CCC)cnc21,0,?,0,5,?,0
Nc1nc(-c2ccccc2)cc(C(F)(F)F)n1,0,0,0,0,0,-
CN(Cc1ccco1)c1nc(-c2ccc3c(c2)OCO3)nc2ccccc12,0,?,0,-,?,-
COC(=O)[C@@]1(Cc2ccccc2)[C@H]2c3cc(C(=O)N(C)C)n(Cc4ccc(OC)c(OC)c4)c3C[C@H]2CN1C(=O)c1ccccc1,0,?,0,-,?,-
C=CCc1cccc(C2C(C)CCC3C(=O)N4C(Cc5c([nH]c6ccccc56)C4c4cc(OC)c(OC)c(OC)c4)C(=O)N32)c1 (stereo unspecified),0[11.5 µM],0[11.4 µM],0[11.5 µM],-,0[11.4 µM],-
SMILES,Caspase-7 inhib,TSHR ag,Casp1 inh,GBA activity,HEK293 cAMP cs,PK Bst
O=C(O)C1CC2(C1)CC(C(=O)O)C2 (stereo unspecified),0[11.5 µM],0[11.4 µM],0[11.5 µM],-,0[11.4 µM],-
COC(=O)[C@@]1(Cc2ccc(OC)cc2)[C@H]2c3cc(C(=O)N(C)C)n(Cc4ccc(OC)c(OC)c4)c3C[C@H]2CN1C(=O)c1ccccc1,0,?,0,-,16µM,-
CN1CCN(C(=O)c2cc(Cl)ccc2Cl)CC1,0,?,0,-,31.6µM,-
CCCc1cc(=O)n2[nH]c(-c3cc(OC)c(OC)c(OC)c3)nc2n1,0,25µM,0,0,0,0
C[N@@+]1(CC[N@@+]2(C)CCC[C@H]2c2cccnc2)CCC[C@@H]1c1cccnc1,0[11.5 µM],0[11.4 µM],0[11.5 µM],-,0[11.4 µM],-
O=C(Nc1cccc(Br)c1)c1cc2ccccc2o1,0,?,0,-,25µM,-
Cc1cccc(NC(=O)c2cc3ccccc3o2)c1,0,?,0,0,25µM,?
COc1cccc(-c2nn(C)c3sc(C(=O)N4CCOCC4)cc23)c1,0,0,0,-,0,-
CCOCCCN(C(=O)CNC(=O)c1ccco1)C(C(=O)NC1CCCC1)c1ccccc1C (stereo unspecified),0,?,0,0,31.6µM,0
COc1ccc(-c2cc(-c3ccc(OC)cc3)[nH]n2)cc1,0,0,0,0,0,2.1
COc1ccccc1N1CCN(S(=O)(=O)c2ccc(Cl)s2)CC1,0,?,0,0,?,11
COCCn1c(=O)c(-c2ccc(OC)cc2)nc2cnc(N3CCN(C)CC3)nc21,?,0,-,-,0,-
CSc1nc2[nH]c3c(c2c2nncn12)CC(C)(C)OC3,-,-,-,-,-,0
Cc1ccccc1-c1cncnc1Nc1ccccc1,0,-,0,-,0,-
COc1ccc(Oc2ncc3nc(CCc4ccccc4)c(=O)n(C[C@H]4CCCO4)c3n2)cc1,0,?,0,-,10µM,-
CN1C(=O)c2ccc(N(C)C)cc2C1=O,-,-,-,-,-,0
CCCn1c(N2CCN(S(=O)(=O)Cc3ccccc3)CC2)nc2ccccc21,0,?,0,0,25µM,0
Cc1cc(=O)[nH]c(SCCOc2ccc(OC(C)C)cc2)n1,0,0,0,0,0,-
CC(NC(=O)C1CCN(c2nnc(-n3cccc3)s2)CC1)C12CC3CC(CC(C3)C1)C2 (stereo unspecified),0,0,0,-,0,8.25
Cc1cc(NC2CCCCC2)nc(N2CCOCC2)n1,0,0,0,-,0,-
CC(=O)OCC1OC(C#CCCc2ccccc2)C=CC1OC(C)=O (stereo unspecified),0[11.5 µM],0[11.4 µM],0[11.5 µM],-,0[11.4 µM],-
CO[Si](CCCNCCC[Si](OC)(OC)OC)(OC)OC,0,0,0,-,0,-
Cc1ccc(S(=O)(=O)NC(=O)NN2CCCCCC2)cc1,0,0,0,-,0,0
COc1ccc2oc(-c3ccccc3)c(OC)c(=O)c2c1,0,?,0,-,40µM,-
Cc1ccccc1-c1nc(N2CCOCC2)c2ccccc2n1,?,?,0,-,?,-
Cc1noc(NS(=O)(=O)c2ccc(NC(=O)CCC3CCCC3)cc2)c1C,0,0,0,15,0,0
